These results are taken from PubChem BioAssay (NCATS).

Holding throughout (assay): Primary qHTS to identify gynecologic anti-cancer compounds using libraries of approved drugs and bioactive compounds (AID 1345084); note: nearly all actives have a fitted effect of over 55% in size
A general note: qHTS replaces the single test concentration by a dilution series.

One assay concerns C33A. The following applies: Gynecologic cancer cell panel viability, ATPlite luminescence, 48 h; series mostly up to 57.5 µM. Summed up: (§1)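 Cell viability after 48 h drug treatment, ATPlite luminescence readout; five doses.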
(In general: Cellular ATP, detected with luciferase, serves as a proxy for viable cell number.)

For the next assay, the system named is CASKI. The note with it: Gynecologic cancer cell panel viability, ATPlite luminescence, 48 h; series mostly up to 57.5 µM. Summed up: as §1
The next assay deals with HeLa. The note with it: Gynecologic cancer cell panel viability, ATPlite luminescence, 48 h; series mostly up to 57.5 µM. Summed up:
as §1

The next assay deals with Hek293T. The note with it: Gynecologic cancer cell panel viability, ATPlite luminescence, 48 h, control line for the selectivity index; series mostly up to 57.5 µM. Summed up: as §1
For a further assay, the system named is JEG-3. The note with it: Gynecologic cancer cell panel viability, ATPlite luminescence, 48 h; series mostly up to 57.5 µM. Summed up:
as §1

For another assay, the system named is Es-2. The following applies: Gynecologic cancer cell panel viability, ATPlite luminescence, 48 h; series mostly up to 57.5 µM. Summed up: as §1

Molecules are shown by their SMILES. Inconclusive results are not listed. Unmarked numbers belong to inactive results. Activity calls are given as the source filed them. Calls come from the whole dose curve; as a rule, active = well fitted cell-killing curve with a large enough effect; inconclusive = small, poorly fitted or top-dose-only effect, or effect the other way; inactive = flat fitted curve, though single readings scatter.
% is set by controls: 0 for no effect and ±100 for the full control effect; potency is the fitted concentration of half-maximal effect.

On to `COc1cc(F)c(F)c(Nc2ccc(I)cc2F)c1NS(=O)(=O)C1(CC(O)CO)CC1` (configuration not stated), for which the Potency result in the assay with C33A, with CASKI, in the assay on HeLa, in the assay with Hek293T and with JEG-3 was “inactive” in each case.
Turning to `O=C(c1c(F)ccc(NS(=O)(=O)N2CC[C@@H](F)C2)c1F)c1c[nH]c2ncc(-c3cnc(C4CC4)nc3)cc12`, the Potency result in the assay on C33A, in the assay on CASKI, in the assay with HeLa, in the assay on Hek293T and in the assay on JEG-3 was “inactive” in each case.
In the case of `Cn1c(CO)c(-c2ccccc2)c2cc([N+](=O)[O-])ccc21`, the Potency entry in the assay with C33A, in the assay with CASKI, in the assay on Es-2, in the assay with Hek293T and with JEG-3 was “inactive” each time.
For `C=C(C)C(=O)O[C@H]1[C@H]2C(=C)C(=O)O[C@@H]2C[C@@H](C)[C@@H]2O[C@@H]2C(=O)[C@](C)(O)[C@@H]1OC(=O)C(=C)C`, the Potency in the assay with C33A is 10 µM (active); in the assay with CASKI it was 10 µM (active); in the assay on Es-2, 7.94 µM (active); in the assay with Hek293T it was 2.82 µM (active); in the assay with JEG-3, 12.6 µM (active).
As to `NC(=O)N1CCC(CC(=O)N2CCC(C3c4ncc(Br)cc4CCc4cc(Cl)cc(Br)c43)CC2)CC1` (configuration not stated), the Potency result in the assay on C33A, with CASKI, in the assay with Es-2, with HeLa and in the assay with JEG-3 was “inactive” in each case.
Take `Nc1nc2c(c(N3CC[C@@H](N)C3)n1)CCCc1ccccc1-2`: the Potency result in the assay on C33A, with CASKI, in the assay on Es-2, in the assay on HeLa and in the assay on JEG-3 was “inactive” each time.
On to `COc1ccc(N(C(=O)Nc2c(C)cccc2C)c2cc(Nc3ccc(N4CCN(C)CC4)cc3)ncn2)c(OC)c1`, for which the Potency entry in the assay on C33A, in the assay with CASKI, with Es-2, in the assay on HeLa and in the assay with JEG-3 was “inactive” in each case.
Take `COc1cc2c(cc1OC)CN(C(=O)/C=C/c1c(-c3ccccc3)n(C)c3ncccc13)CC2`: the Potency entry with C33A, in the assay on CASKI, with Es-2, in the assay with HeLa and in the assay on JEG-3 was “inactive” in each case.
As to `C=CC(=O)N1CCCN(c2cc(NCCC(=O)O)nc(-c3ccccn3)n2)CC1`, the Potency entry in the assay on C33A, in the assay on CASKI, in the assay on HeLa, in the assay on Hek293T and in the assay on JEG-3 was “inactive” in each case.
`CCn1c2ccccc2c2cc(Nc3ccnc(NCCCN4CCOCC4)n3)ccc21`: the Potency result in the assay on C33A, in the assay with CASKI and with HeLa was “inactive” each time.
In the case of `CC#CC(=O)Nc1ccc2ncnc(Nc3cccc(Br)c3)c2c1`, the Potency with C33A is 11.2 µM (active); in the assay with CASKI, 8.91 µM (active); in the assay with Es-2, 14.1 µM (active). Also, in the assay with JEG-3, the Potency entry was “inactive”.
As for `CC(C)(C[C@@](O)(Cc1cc2ccncc2[nH]1)C(F)(F)F)c1cc(F)ccc1O`, the Potency result in the assay with C33A, in the assay on CASKI, with Es-2, in the assay on HeLa and in the assay on JEG-3 was “inactive” throughout.
On to `C=C1C(=O)O[C@@H]2/C=C(\CO)CC/C=C(/C=O)C[C@H](O)[C@@H]12`, for which the Potency entry with C33A, in the assay with CASKI, in the assay on HeLa and in the assay with JEG-3 was “inactive” throughout.
`CC(=O)O[C@@H]1[C@H](O[C@@H]2O[C@@H](CO)[C@H](O)[C@H]2O)[C@@H](O[C@@H]2O[C@@H](C)[C@H](O[C@@H]3OC[C@@H](O)[C@H](O)[C@H]3O)[C@@H](O)[C@H]2O)[C@H](OC(=O)[C@]23CCC(C)(C)C[C@H]2C2=CCC4[C@@]5(C)CC[C@H](O[C@@H]6O[C@H](C(=O)O)[C@@H](O)[C@H](O)[C@H]6O[C@@H]6O[C@H](CO)[C@H](O)[C@H](O)[C@H]6O)[C@@](C)(C=O)C5CC[C@@]4(C)[C@]2(C)C[C@H]3O)O[C@@H]1C` (some centres not stated): the activity change, negative = cytotoxicity with C33A was -10.4% [at 6.55 µM]; in the assay with CASKI, -9.38% [at 6.55 µM]; in the assay on HeLa, 10% [at 6.55 µM]; in the assay with JEG-3, 6.34% [at 6.55 µM].
With `N#Cc1ccc(-c2ccc(S(=O)(=O)Nc3cccc(N)n3)cc2)cc1`, the Potency entry with C33A, with CASKI, in the assay with Es-2, in the assay on HeLa and with JEG-3 was “inactive” in each case.
With `C=C1C(=O)O[C@@H]2C[C@@]3(C)CCCC(=C)[C@]3(O)C[C@H]12`, the Potency entry in the assay with C33A, in the assay with CASKI, with Es-2, in the assay on HeLa and in the assay with JEG-3 was “inactive” throughout.
Consider `CC1CCCC[C@H]2C(=O)C=C[C@H](O)[C@@H]2CC(=O)O1` (some centres not stated), for which the figures for the Potency in the assay on C33A, in the assay on Es-2 and in the assay with Hek293T were 20 µM (active), 10 µM (active) and 15.8 µM (active), respectively. The Potency entry in the assay with CASKI was “inactive”.
With `C#Cc1cccc(Nc2nc3cc(C(=O)O)ccc3c3cncnc23)c1`, the Potency entry with C33A and with JEG-3 was “inactive” each time. In addition, in the assay with HeLa, the Potency was 11.2 µM (active).
Take `Fc1ccc(-c2nc(C3CCNCC3)sc2-c2ccnc(NC3CC3)n2)cc1`: the Potency result in the assay on C33A and with Hek293T was “inactive” in each case.
For `CCCOc1ccc(CCc2nc3cc(-c4c(C)noc4C)ccc3n2CCN2CCOCC2)cc1`, the Potency entry in the assay with C33A, in the assay on Es-2, in the assay with HeLa, in the assay on Hek293T and in the assay with JEG-3 was “inactive” throughout.
Regarding `Cc1sc2c(c1C)C(c1ccc(Cl)cc1)=N[C@@H](CC(=O)Nc1ccc(OCCOCCOCCOCCNc3cccc4c3C(=O)N(C3CCC(=O)NC3=O)C4=O)cc1)c1nnc(C)n1-2` (some centres not stated), the Potency result with C33A and in the assay with Hek293T was “inactive” throughout.
`C/C=C(\C)C(=O)O[C@H]1C=C(CO)C(=O)[C@H](OC(C)=O)[C@H]1C(C)C`: the Potency with C33A is 12.6 µM (active). In addition, the Potency entry in the assay with HeLa is “inactive”.
Take `Cn1ncc(Cl)c1-c1cc(C(=O)NC(CN)Cc2ccc(F)c(F)c2)oc1Cl` (configuration not stated): the Potency in the assay with C33A was 3.16 µM (active); in the assay with Hek293T, 0.794 µM (active). Further, the Potency result with Es-2 and in the assay with HeLa was “inactive” in each case.
Take `Cc1nc(N2CCN(C(=O)c3ccco3)CC2)c2c3c(sc2n1)CCCC3`: the Potency result in the assay with C33A, in the assay on Es-2, in the assay with HeLa, in the assay on Hek293T and in the assay on JEG-3 was “inactive” in each case.
For the compound `COc1cc(C(N)=O)nc(-c2ccccn2)c1O`, the Potency result with C33A, with Es-2, in the assay on HeLa, in the assay on Hek293T and in the assay on JEG-3 was “inactive” each time.
